Data: PubChem BioAssay AID1494158 (National Center for Advancing Translational Sciences (NCATS), 2020)
Inconclusive results are not listed. Activity calls are given as the source filed them. The call rests on the fitted dose curve.

Experiment: VSV-G qHTS counterscreen for inhibitors of SARS-S pseudo-typed particle cell entry
Details: VSV-G pseudotyped particle entry counterscreen, luciferase; series mostly up to 57.1 µM

Structure (SMILES)	Potency
C=C1c2c(Cl)ccc(O)c2C(O)=C2C(=O)[C@@]3(O)C(O)=C(C(N)=O)C(=O)[C@@H](N(C)C)[C@@H]3[C@@H](O)[C@H]12	15.2 µM (active)
CN(C)CCOC(c1ccccc1)c1ccc(Br)cc1 (centres undefined)	inactive
CCCCCCCCCCCCCC[n+]1ccc(C)cc1	1.92 µM (active)
NCCNc1ccc(NCCN)c2c1C(=O)c1ccncc1C2=O	3.41 µM (active)
CN1CC[C@H](CN2c3ccccc3Sc3ccccc32)C1	inactive
C[C@@H](c1nc(-c2ccc(C#N)cc2)cs1)[C@](O)(Cn1cncn1)c1cc(F)ccc1F	21.5 µM (active)
CC(C)OC(=O)OCOP(=O)(CO[C@H](C)Cn1cnc2c(N)ncnc21)OCOC(=O)OC(C)C	0.0961 µM (active)
C/C=C(/C)C(=O)O[C@H]1C(C)=CC23C(=O)C(C=C(CO)[C@@H](O)[C@]12O)[C@H]1[C@@H](C[C@H]3C)C1(C)C (some centres undefined)	0.215 µM (active)
CC(CN(C)C)CN1c2ccccc2CCc2ccccc21 (centres undefined)	inactive
CO[C@@]12[C@H](COC(N)=O)C3=C(C(=O)C(C)=C(N)C3=O)N1C[C@@H]1N[C@@H]12	3.41 µM (active)
CC(C)C[C@H](NC(=O)[C@H](CCc1ccccc1)NC(=O)CN1CCOCC1)C(=O)N[C@@H](Cc1ccccc1)C(=O)N[C@@H](CC(C)C)C(=O)[C@@]1(C)CO1	0.764 µM (active)
CCn1cc(C(=O)O)c(=O)c2cc(F)c(N3CCNC(C)C3)c(F)c21 (centres undefined)	inactive
CC[C@@]1(O)C(=O)OCc2c1cc1n(c2=O)Cc2c-1nc1ccccc1c2/C=N/OC(C)(C)C	0.0764 µM (active)
O=C1c2c(O)ccc(O)c2C(=O)c2c(NCCNCCO)ccc(NCCNCCO)c21	0.171 µM (active)
COc1cc([C@@H]2c3cc4c(cc3C(O[C@@H]3O[C@@H]5CO[C@@H](c6cccs6)OC5[C@H](O)[C@H]3O)C3COC(=O)[C@@H]32)OCO4)cc(OC)c1O (some centres undefined)	0.857 µM (active)
CC(C)C(=O)Oc1ccc(CO)cc1[C@H](CCN(C(C)C)C(C)C)c1ccccc1	27.1 µM (active)
Oc1c(Cl)cc(Cl)c(Cl)c1Cc1c(O)c(Cl)cc(Cl)c1Cl	2.71 µM (active)

Structure (SMILES)	Potency
Cc1c(N)nc(C(CC(N)=O)NCC(N)C(N)=O)nc1C(=O)NC(C(=O)NC(C)C(O)C(C)C(=O)NC(C(=O)NCCc1nc(-c2nc(C(=O)NCCCN[C@@H](C)c3ccccc3)cs2)cs1)C(C)O)C(O[C@@H]1O[C@@H](CO)[C@@H](O)[C@H](O)[C@@H]1O[C@H]1O[C@H](CO)[C@@H](O)[C@H](OC(N)=O)[C@@H]1O)c1cnc[nH]1 (some centres undefined)	0.304 µM (active)
CC[C@@]1(O)C(=O)OCc2c1cc1n(c2=O)Cc2cc3c([N+](=O)[O-])cccc3nc2-1	0.124 µM (active)
C=C(C)[C@H]1Cc2c(ccc3c2O[C@@H]2COc4cc(OC)c(OC)cc4[C@@H]2C3=O)O1	0.0383 µM (active)
COc1ccc(Cc2nccc3cc(OC)c(OC)cc23)cc1OC	19.2 µM (active)
CCC(C)(C)C(=O)O[C@H]1C[C@@H](C)C=C2C=C[C@H](C)[C@H](CC[C@@H]3C[C@@H](O)CC(=O)O3)[C@H]21	1.21 µM (active)
CNCCCC12CCC(c3ccccc31)c1ccccc12	inactive
COc1cccc2c1C(=O)c1c(O)c3c(c(O)c1C2=O)C[C@@](O)(C(=O)CO)C[C@@H]3O[C@H]1C[C@H](N)[C@H](OC2CCCCO2)[C@H](C)O1 (some centres undefined)	9.61 µM (active)
Cc1nnc2n1-c1sc(CCc3ccc(CC(C)C)cc3)cc1C(c1ccccc1Cl)=NC2C (centres undefined)	27.1 µM (active)
COC(=O)C1=C(C)NC(C)=C(C(=O)OCC(C)C)C1c1ccccc1[N+](=O)[O-] (centres undefined)	24.1 µM (active)
Nc1nc(Cl)nc2c1ncn2C1CC(O)C(CO)O1 (centres undefined)	5.41 µM (active)
COc1cccc2c1C(=O)c1c(O)c3c(c(O)c1C2=O)C[C@@](O)(C(=O)CO)C[C@@H]3O[C@H]1C[C@H](N)[C@@H](O)[C@H](C)O1	4.82 µM (active)
CCCCCCCCCCCC[n+]1ccc2ccccc2c1	1.92 µM (active)
O=C1CCc2ccc(OCCCCN3CCN(c4cccc(Cl)c4Cl)CC3)cc2N1	19.2 µM (active)
COC(=O)C[C@](O)(CCCC(C)(C)O)C(=O)O[C@@H]1C(OC)=C[C@]23CCCN2CCc2cc4c(cc2[C@H]13)OCO4	1.36 µM (active)
N=C(N)c1ccc(OCCCCCOc2ccc(C(=N)N)cc2)cc1	21.5 µM (active)
CNC(=O)c1cc(Oc2ccc(NC(=O)Nc3ccc(Cl)c(C(F)(F)F)c3)c(F)c2)ccn1	10.8 µM (active)
COc1ccc2cc1Oc1ccc(cc1)C[C@H]1c3c(cc4c(c3Oc3cc5c(cc3OC)CCN(C)[C@@H]5C2)OCO4)CCN1C	21.5 µM (active)
